An excerpt weighted towards active compounds, which were near 3.5% of everything screened.
GPR151 ag: activates the human receptor GPR151; Q8TDV0; PathHunter beta-arrestin GPR151 cells, luminescence; activation, % at 11.2 µM; 1% of 650,000 active; AID 1508602; in the data active = activation above about 4.9%
Target sequence (Q8TDV0 whole entry, looked up): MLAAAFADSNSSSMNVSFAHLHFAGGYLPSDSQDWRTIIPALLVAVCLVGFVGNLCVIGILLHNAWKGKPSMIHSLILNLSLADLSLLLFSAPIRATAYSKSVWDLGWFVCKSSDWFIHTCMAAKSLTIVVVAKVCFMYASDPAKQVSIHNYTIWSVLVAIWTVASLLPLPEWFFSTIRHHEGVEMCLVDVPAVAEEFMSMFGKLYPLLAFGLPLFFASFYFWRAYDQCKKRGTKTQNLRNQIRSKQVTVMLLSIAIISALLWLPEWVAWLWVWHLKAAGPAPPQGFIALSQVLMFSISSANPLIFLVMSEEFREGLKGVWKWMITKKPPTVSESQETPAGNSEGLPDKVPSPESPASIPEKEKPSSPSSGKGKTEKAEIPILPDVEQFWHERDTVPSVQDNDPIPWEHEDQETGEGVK
TEAD-YAP block: TEAD-YAP interaction inhibition; HEK-TIYL cells, TEAD-Gal4/YAP UAS-luciferase luminescence; AID 1259422; 1.4% of 640,000 active; inhibition, % at 9.12 µM; in the data active = inhibition above about 32%
MITF primary: inhibitors of human MITF | O75030 | AlphaScreen MITF homodimerization, bead proximity signal | inhibition, % at 2.6 µM | 0.91% of 650,000 active | AID 1259374; in the data active = inhibition above about 50%
FBW7 act: human FBW7 E3 ligase activation, primary screen. Q969H0. AlphaScreen FBW7–phospho-cyclin E peptide binding, activator screen. 0.13% of 650,000 active. normalized activity (activation), % at 26.1 µM; in the data active = normalized activity above about 1.9%;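 note: purified mutant Fbw7 with reduced substrate affinity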
Numbers stand for hits; – = inactive.

SMILES | GPR151 ag | TEAD-YAP block | MITF primary | FBW7 act
O=C(Nc1cnn(C23CC4CC(CC(C4)C2)C3)c1)c1cnn2cc(Br)cnc12 | – | – | – | –
COc1ccc(CC2(C)OC(c3cccs3)=NN2C(C)=O)cc1 (stereo unspecified) | – | 36.3 | – | –
Cc1ccc(/C=N/NC(=O)C2COc3ccccc3O2)cc1 (stereo unspecified) | – | 51.2 | – | –
CC1CCc2c(sc3ncn4c(C5CCCCC5)nnc4c23)C1 (stereo unspecified) | – | – | – | –
O=C(O)C1CSC(c2ccncc2)N1 (stereo unspecified) | – | – | – | –
CCN1CCN(c2ncn(-c3ccc(Nc4nccc(-c5cccc(N6CCOCC6)c5)n4)cc3)n2)CC1 | – | 55 | – | –
Cc1cc(C(=O)COC(=O)c2cccnc2Cl)c(C)n1CC1CCCO1 (stereo unspecified) | – | 66 | – | –
Cc1ccc(C2c3c(-c4ccc(F)cc4)n[nH]c3C(=O)N2c2ccccc2)cc1 (stereo unspecified) | – | – | – | –
CCc1ccc(OCC(=O)Nc2nccs2)cc1 | – | 86 | – | –
CC12CCC(C(=O)Nc3ccc4c(c3)OCCO4)(CC1=O)C2(C)C (stereo unspecified) | – | 62.3 | – | –
O=C(CN1C(=O)c2cccc3cccc1c23)Nc1ccc(OC(F)(F)F)cc1 | – | – | – | –
COc1ccc(S(=O)(=O)N2CCN(C(=O)c3c(OC)cccc3OC)CC2)cc1 | – | – | – | –
COc1cccc(C2Nc3ccc(C(=O)O)cc3C3C=CCC32)c1 (stereo unspecified) | – | – | 65.3 | –
CCNC(=O)N1CCCC(N2CCN(Cc3ccc4c(c3)OCO4)CC2)C1 (stereo unspecified) | – | – | – | –
CC1CCCN(c2ncnc3c(-c4ccccc4)nsc23)C1 (stereo unspecified) | – | 80 | – | –
O=C(CCc1ccccc1)Nc1c2c(nn1-c1cccc(Cl)c1)CSC2 | – | – | – | –
CC(C)n1cc(-c2ccc3cnc(Nc4ccc(-n5cnc(N6CCOCC6)n5)cc4)nc3c2Cl)cn1 | – | – | – | –
CCCc1ccc(C(=O)Oc2ccc(-c3ccc(CCC)cn3)cc2)cc1 | – | – | – | –
COCCn1c(C)cc(C(=O)COC(=O)c2cccnc2SC)c1C | – | – | – | –
O=C(Nc1ccc(Oc2ccccc2)cc1)c1ccc(F)c(S(=O)(=O)N2CCN(c3cccc(Cl)c3)CC2)c1 | – | 41 | – | –
CC(C)COC(=O)c1ccc(NC(=O)c2ccncc2)cc1 | – | 32.6 | – | –
O=C(NCc1ccco1)c1ccc2c(=O)n(Cc3ccco3)c(SCc3ccc([N+](=O)[O-])cc3)nc2c1 | – | – | – | –
N#CCCN(CCC#N)C(=O)Cc1ccc(Br)cc1 | – | – | – | –
Cn1c2c(c(=O)n(C)c1=O)C(c1ccccc1)C1=C(CC(C)(C)CC1=O)N2 (stereo unspecified) | – | – | – | –
CN(C)CC(C)(O)c1ccc2c(c1)CN(C(=O)C(=O)c1ccccc1)CCO2 (stereo unspecified) | – | – | – | –
SMILES | GPR151 ag | TEAD-YAP block | MITF primary | FBW7 act
O=C(CSC1=NCCS1)Nc1nnc(-c2ccccc2Cl)s1 | – | – | – | –
CCOC(=O)CN1C(=O)C(CC)Oc2ccc(C)cc21 (stereo unspecified) | – | – | – | –
Cc1nn(C)c(C)c1NS(=O)(=O)c1ccc(C(C)(C)C)cc1 | – | 55 | – | –
COc1cc(C(=O)NN=C2CCN(Cc3ccccc3)CC2)cc(OC)c1OC | – | 70 | – | –
O=C(Nc1ncc(Cc2ccccc2Cl)s1)c1cccc2ccccc12 | – | 35 | – | –
Cc1cc(NC(c2cccc(Br)c2)c2ccc3cccnc3c2O)no1 (stereo unspecified) | – | 84 | – | –
CCOC(=O)c1cc2c(c(CSc3nc4ccccc4c(=O)n3Cc3ccccc3)c1)OCOC2 | – | – | – | –
COc1ccc(Cc2cnc(NC(C)=O)s2)cc1 | – | – | – | –
Cc1ccc(S(=O)(=O)Nc2ccccc2/C=N\n2cnnc2)cc1 | – | 48 | – | –
Cc1ccc(/C=C2\SC(=S)N(/N=C/c3cc([N+](=O)[O-])ccc3O)C2=O)o1 | – | – | 74.3 | –
CCCC(c1nnnn1Cc1ccco1)N1CCN(C(=O)c2ccco2)CC1 (stereo unspecified) | – | – | – | –
COc1ccc(CN2CCN(C(=O)c3ccccc3)CC2)c(OC)c1OC | – | – | – | –
C/C(=N\N=C(/C)c1nnn(-c2nonc2N)c1C)c1ccc(Cl)cc1 | – | – | – | –
COc1cccc(NC(=O)c2cnc(SCC(=O)N3CCN(c4ccccc4)CC3)n(C)c2=O)c1 | – | 35.5 | – | –
COc1cccc(-c2noc(C3CCCN(C(=O)Nc4ccc(C(F)(F)F)cc4)C3)n2)c1 (stereo unspecified) | – | – | – | –
O=C(CSc1ccccc1)Nc1cccc(F)c1 | – | – | – | –
O=C(O)C1CC(=O)N(CCN2CC(C(=O)O)CC2=O)C1 (stereo unspecified) | – | – | – | –
CCn1c(SCC(N)=O)nc2ccc(I)cc2c1=O | – | – | – | –
CCOc1ccc2cc(C3CC(c4ccc(OC)cc4)=NN3C(=O)c3ccccc3)c(Cl)nc2c1 (stereo unspecified) | – | – | – | –
Cc1cccc(N2C(=O)NC(=O)/C(=C/c3ccc(I)o3)C2=O)c1 | – | – | 58 | –
Cc1cc(C)n2c(=O)c3ccccc3nc2c1C#N | – | – | – | –
c1ccc2[nH]c(-c3nc4ccccc4o3)nc2c1 | – | 84 | – | –
CC(C)=CCC/C(C)=C/CC(C)(C)CNCCN1CCNCC1 | – | 58 | – | –
CCOC(=O)CONC(=Nc1ccc(C)cc1)c1nonc1N | – | – | – | –
Oc1ccc(/C=N/Nc2ncc(C(F)(F)F)cc2Cl)c(O)c1O | – | – | 65.7 | –
SMILES | GPR151 ag | TEAD-YAP block | MITF primary | FBW7 act
COc1ccc(OC)c(NC(=O)c2cnc(N3CCN(c4ccccn4)CC3)c3ccccc23)c1 | – | 46 | – | –
O=C(COc1ccccc1-c1ccccc1)N/N=C/c1cccnc1 | – | 47 | – | –
COc1cc(C(=O)N/N=C2/CCCc3ccccc32)cc(OC)c1OC | – | 60 | – | –
c1ccc(-n2cnc3c(NCc4nc5ccccc5[nH]4)nc(Nc4ccc5ncccc5c4)nc32)cc1 | – | – | – | 23
CCOc1ccccc1OCCN1CCCCC1 | – | – | – | –
COc1ccc(/C=C(\NC(=O)c2ccccc2)C(=O)N2CCCCCC2)cc1OC | – | – | – | –
Cc1ccc(-n2nc3c(c2NC(=O)c2cc([N+](=O)[O-])ccc2Cl)CSC3)c(C)c1 | – | 71 | – | –
CCOC(=O)C(=N/O)/C(C)=N/NC(=O)c1cc(OC)c(OC)c(OC)c1 | – | 41.0 | – | –
CCCCCOc1ccc(C2C3=C(CC(C)(C)CC3=O)Nc3ccccc3N2C(=O)CC)cc1 (stereo unspecified) | – | – | – | –
c1cncc(CNc2ccnc(Nc3ccc(N4CCOCC4)cc3)n2)c1 | – | – | – | –
CC1CC(C)C[N+](=C2C=C(N3CCCC3)CC(C)(C)C2)C1 (stereo unspecified) | – | 77.1 | – | –
COC(=O)c1ccc(OCCOCCOc2cccc3ccc(C)nc23)cc1 | – | – | – | –
O=C(NCC1CCCO1)NC1CC(=O)N(c2ccccc2)C1 (stereo unspecified) | – | – | – | –
CN(C)C(=O)c1cc(CNCc2cccc(Cl)c2)cc(NC(=O)c2ccccn2)c1 | – | – | – | –
